Screens as filed in PubChem BioAssay.
Only some compounds are listed: those with a hit (about 1.5% of all), similar ones and a draw of the others.
PGK inhibitor: T. brucei PGK inhibition | P07378 | PGK/GAPDH coupled, Kinase-Glo luminescence, 60 min | Potency, µM (top dose mostly 57.5 µM), without a hit: at the highest dose activity change, negative = inhibition, hits mostly inhibitors | 0.043% of 380,000 active; further: potency means the concentration at half of the fitted maximal effect; nearly all actives have a fitted effect of over 60% in size
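Luminescent ATP detection (Kinase-Glo Plus) follows a 60-minute room-temperature incubation, with wells lacking PGK as controls. Buffer: 100 mM TEA (pH 7.6), 5 mM MgCl2, 0.01% Tween-20. Coupling enzyme GAPDH (100 nM final) supplies unstable 1,3-BPG in-well.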
PI5P4K alpha inh: PI5P4K alpha (human) kinase inhibition | P48426 | PI5P4Kalpha enzyme, ADP-Glo luminescence, 60 min; active compounds read low | max response, % | 1.2% of 330,000 active; active means max response of -50% or lower; inconclusive means between -30% and -50%; inactive means -30% or higher; further: value at the top dose of about 77 µM
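Enzyme plus substrate dispensed, test compounds pinned in, then ATP (5 microM final) added. After 60 min at RT, ADP-Glo reagent 1 for 45 min and reagent 2 for 30 min preceded luminescence imaging.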
TDP1 inh: inhibitors of human tyrosyl-DNA phosphodiesterase TDP1. recombinant TDP1, AlphaScreen DNA substrate cleavage. Potency, µM (top dose mostly 130 µM), for inactives: at the top dose activity change, negative = inhibition, most hits filed as inhibitors. 0.28% of 350,000 active. AID 485290; further: potency means the concentration at half of the fitted maximal effect; nearly all actives have a fitted effect of over 40% in size
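Here, a 5' biotin and 3' phosphotyrosine-FITC DNA oligonucleotide reports Tdp1 activity: intact substrate bridges AlphaScreen beads, while cleavage leaves a 3' phosphate and drops signal. All incubations at room temperature.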
FEN1 inh: blocks human flap endonuclease 1; P39748; Recombinant FEN1 flap cleavage, fluorescence, 15 min; Potency, µM (series often up to 114 µM), inactives show top-dose activity change, negative = inhibition, usual class: inhibitors; 0.35% of 390,000 active; AID 588795; further: potency means the concentration at half of the fitted maximal effect; nearly all actives have a fitted effect of over 65% in size
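Read-out was taken twice, immediately and after 15 min, following addition of 50 nM substrate to 10 nM FEN1 that had sat with test compound for 15 min at room temperature. Curves came from a four-parameter Hill model.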
WRN helicase inh: blocks human WRN helicase. Potency, µM (series often up to 114 µM), for inactives: at the top dose activity change, negative = inhibition, usual class: inhibitors. AID 651768. 0.46% of 360,000 active. Q14191. WRN helicase unwinding, fluorescent forked duplex, kinetic; further: potency means the concentration at half of the fitted maximal effect; nearly all actives have a fitted effect of over 55% in size
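Fluorescence dequenching readout, ex 525 nm/em 598 nm, kinetic mode: forked duplex DNA (100 nM final) with adjacent fluorophore and quencher unwound by WRN (20 nM final) with 2 mM ATP. Compound preincubation 15 min, room temperature.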
Tb PFK block: inhibitors of T. brucei phosphofructokinase; O15648; T. brucei PFK, ADP-Glo luminescence; Potency, µM (titrated, usually from 57.5 µM), inactives show top-dose activity, negative = inhibition, usual class: inhibitors; 0.17% of 330,000 active;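 further: potency means the concentration at half of the fitted maximal effect; 0% = uninhibited 1x PFK enzyme wells and -100% = no-enzyme wells; nearly all actives have a fitted effect of over 60% in size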
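Luminescent ADP detection (ADP-Glo, two-step: ATP depletion then ADP-to-ATP conversion for luciferase) reported PFK activity after 45 min room-temperature reaction of 1.25 nM enzyme with 0.5 mM F6P and 0.1 mM ATP at pH 8.0.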
Active calls of the source: *; i = inactive; ? = inconclusive; nt = no result shown; [ ] = remark or other dose. Unless noted, the call rests on the fitted dose curve; in most records, active means well fitted curve in the direction sought with a large enough effect; inconclusive means small, poorly fitted or top-dose-only effect, or another doubt; inactive means no such curve, though single readings can be large; an effect the other way counts as inactive or inconclusive. Unless noted, on the % scale 0 is the no-effect control and ±100 the full control effect.

SMILES	PGK inhibitor	PI5P4K alpha inh	TDP1 inh	FEN1 inh	WRN helicase inh	Tb PFK block
CC(=O)N(c1ccc2oc(=O)sc2c1)S(=O)(=O)c1ccccc1	-8%	-18	10%	-8%	?	12%
CSCCNC(=O)Nc1c(-c2c(Cl)cccc2Cl)noc1C	-6%	12	0%	-5%	-4%	0%
O=[N+]([O-])c1cc(CN2CCCC2)c2cccnc2c1O	-2%	?	3.5µM*	40µM*	?	12%
CC(C)CC1NC(=S)N(C2CCCCC2)C1=O (centres undefined)	i	-59*	2%	3%	?	0%
CCSC1=C(C#N)C2(CCCC2)C(C#N)=C(N)N1	2%	-57*	-1%	-3%	?	5%
Cn1c(=O)[nH]c(=O)c2c1nc(SCC(=O)O)n2CCc1ccccc1	2%	-57*	-3%	-12%	-2%	1%
COc1cc(/C=N/n2c(-c3ccccc3)n[nH]c2=S)ccc1O	-7%	-6	1%	4%	-4%	3%
Cc1noc(C)c1S(=O)(=O)N(C)C[C@H]1Oc2c(cccc2N(C)C)C(=O)N([C@H](C)CO)C[C@@H]1C	6%	4	100µM*	8%	-5%	-2%
CC(=O)COC(=O)C1CCN(S(=O)(=O)c2cc([N+](=O)[O-])ccc2Cl)CC1	i	-53*	?	-11%	0%[11.6 µM]	-4%
CN1CCc2cc3c(c4c2[C@H]1[C@H](O)c1ccccc1-4)OCO3	-9%	7	8%	40µM*	13%	-5%
O=C(O)c1ccc2c(ccc3nn(-c4ccc(/C=C/c5ccc(-n6nc7ccc8cc(C(=O)O)ccc8c7n6)cc5[S+](=O)([O-])[O-])c([S+](=O)([O-])[O-])c4)nc32)c1	nt	nt	2.5µM*	3.2µM*	nt	nt
O=C(N/N=C/c1ccccc1F)c1cc2c(ccc3ccccc32)o1	-13%	-1	8.9µM*	8%	-2%[11.6 µM]	-12%
COc1ccc(-c2nc3c(c4c2C[C@H](c2ccccc2)OC4)CN(S(=O)(=O)c2ccc(NC(C)=O)cc2)CC3)c(C)c1	nt	nt	5%[21 µM]	nt	nt	nt
O=c1[nH]c(SCc2ccc(F)cc2)nc2c1CCCC2	nt	nt	0%	2%	nt	nt
CC1=C(C(=O)Nc2ccc(CC(=O)NCc3ccccc3C)cc2)SCCO1	10%	1	5%	16%	-6%	0%
CC(N=Cc1cccc(O)c1O)c1ccccc1 (centres undefined)	-9%	nt	?	35µM*	32µM*	-13%
C(=C1C=c2ccccc2=C1)c1ccc(N=Nc2ccc(C=C3C=c4ccccc4=C3)cc2)cc1	nt	nt	nt	2%	nt	nt
N#CCn1cnc2sc(-c3ccccc3)cc2c1=O	0%	-52*	-8%	1%	-11%[11.6 µM]	-6%
CCOc1ccc(CCNC(=O)CCCn2nc(C)c3sc4ccccc4c3c2=O)cc1	-4%	nt	9%	-13%	nt	nt
CCCCc1cc2c(cn1)=C(OC(=O)c1ccco1)C(C)(OC(=O)CC)C(=O)C=2 (centres undefined)	nt	nt	14%[12.3 µM]	nt	nt	nt
Oc1cccc(/C=N/Nc2ncnc3c2ncn3Cc2ccccc2)c1	-5%	-3	2%	-5%	-25%	3%
COc1ccc(C2Nc3ccccc3C(=O)N2Cc2ccccc2Cl)cc1COc1ccc(NC(C)=O)cc1 (centres undefined)	nt	nt	1%	nt	nt	nt
Cc1ccc(C)c(OCC(=O)Nc2nonc2NC(=O)COc2cc(C)ccc2C)c1	i	nt	3%	6%	-9%	nt
O=C(Nc1ccccc1)c1ccc2nc(-c3ccco3)c(-c3ccco3)nc2c1	-7%	nt	0%	?	40µM*	-3%
COc1cc(/C=C2/C(=O)NN(c3cccc(C)c3)C2=O)cc([N+](=O)[O-])c1O	-15%	-62*	-13%	-7%	-10%[11.6 µM]	18%
SMILES	PGK inhibitor	PI5P4K alpha inh	TDP1 inh	FEN1 inh	WRN helicase inh	Tb PFK block
CC1CC(C)CN(C(=O)COC(=O)c2ccc([N+](=O)[O-])o2)C1 (centres undefined)	-8%	2	0%[56.1 µM]	-18%	0%	-11%
C=CCc1cccc2cc(C(=O)Nc3ccc(CC(=O)O)cc3)c(=O)oc12	-13%	-28	50µM*	?	-8%[11.6 µM]	-7%
COC(=O)COc1ccc(/C=C2/SC(=O)N(CC(=O)N3CCCC3)C2=O)cc1Br	1%	2	8%	1%	-3%	-2%
COc1cc(F)c(S(=O)(=O)N2CCCN(S(=O)(=O)c3cccc(NC(C)=O)c3)CC2)c(F)c1	nt	nt	0%	nt	nt	nt
CC1CCC2C(=O)N3C(CCC(C)C3c3ccc(-c4ccco4)cc3)C(=O)N2C1c1ccc(-c2ccco2)cc1 (centres undefined)	nt	nt	3.5µM*	nt	nt	nt
CN(C)c1ccc(/C=C\C=C/c2ccnc3ccccc23)cc1	nt	nt	nt	50µM*	nt	nt
O=C(O)c1sc(C(=O)O)c(-c2ccccc2)c1-c1ccccc1	i	?	nt	nt	7%	nt
O=c1[nH]c2cc3c(cc2cc1CN(Cc1cccs1)Cc1nnnn1Cc1ccco1)OCCO3	-7%	-83*	-2%	-9%	?	-18%
CCOc1ccc(CCNC(=O)CCCn2nc(C)c3sc4ccccc4c3c2=O)cc1OCC	9%	nt	3%	1%	nt	nt
O=C1c2ccccc2C(=O)N1CCc1ccccc1	-1%	-12	nt	1%	-16%	nt
Cc1c(C(=O)NCc2cccc(Br)c2)oc2ccc3c(c12)C(=O)CC(C)(C)O3	nt	nt	1%	89µM*	nt	nt
O=C(Nc1ccc(S(=O)(=O)NCc2ccco2)cc1)c1ccc(F)cc1	-12%	-8	56µM*	-21%	-7%[11.6 µM]	-4%
CCSc1nc(-c2ccco2)ccc1C#N	-5%	-73*	-8%	0%	-35%	-12%
NC(Cc1cc(I)c(Oc2cc(I)c(O)c(I)c2)c(I)c1)C(=O)O (centres undefined)	nt	nt	0%	nt	nt	nt
Nc1nc(NCc2ccc(Cl)cc2)nc(NCCO)c1[N+](=O)[O-]	-6%	-57*	1%	-5%	-5%	-14%
O=C(O)c1ccc2c(c1)C(=O)N(CCc1c[nH]c3ccccc13)C2=O	-8%	-69*	nt	-21%	-13%[57.1 µM]	-2%
CCOC(=O)CSC1=C(C#N)C(=O)NC(c2ccc(OC)c(OC)c2)S1 (centres undefined)	-4%	-72*	7%	-5%	-12%	?
O=c1c2c(-c3ccco3)csc2nc(SCc2cn3cccnc3n2)n1-c1ccccc1	1%	-67*	-4%	1%	56µM*	-7%
O=C1NN(c2ccccc2)C(=O)/C1=C\c1ccc2c(c1)OCO2	i	2	-16%	0%	?	1%
COc1cc(NC(=O)c2ccccc2)c(OC)cc1NC(=O)CSc1[nH]c(=O)cc(C)c1C#N	5%	2	4%	11%	-6%	1%
NC(=O)c1ccc(-n2nnnc2SCC(=O)c2ccc(O)c(O)c2)cc1	?	?	nt	-13%	35µM*	6%
O=[N+]([O-])c1ccc(O)c(/C=N/NC(=S)Nc2ccc(Cl)cc2Cl)c1	7%	-66*	12%	-7%	3%[11.6 µM]	0%
